About 83,000 compounds went through this panel and 20% of them were active in at least one assay; those are over-represented in the sample as a whole.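 Treatment: one concentration, 48 hours, 96-well format. Scoring: percent growth, with anything below 10 considered active.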 Activity calls are given as the source filed them.
Experiments:
Test in all cases: NCI-60 one-dose screen, 48 h (100 = growth as untreated, 0 = no growth, -100 = all killed)
Settings in all cases: 10 µM unless noted
[1] = test system: EKVX NSCLC
[2] = test system: SN12C renal
[3] = test system: UO-31 renal
[4] = test system: TK-10 renal
[5] = test system: ACHN renal
[6] = test system: CAKI-1 renal
[7] = test system: A498 renal
[8] = test system: CCRF-CEM leukemia
[9] = test system: MOLT-4 leukemia
[10] = test system: SR leukemia
[11] = test system: RPMI-8226 leukemia
[12] = test system: OVCAR-8 ovarian
[13] = test system: OVCAR-5 ovarian
[14] = test system: OVCAR-4 ovarian
[15] = test system: IGROV1 ovarian
[16] = test system: OVCAR-3 ovarian
[17] = test system: HS 578T breast
[18] = test system: T-47D breast
[19] = test system: SK-OV-3 ovarian
[20] = test system: NCI/ADR-RES ovarian

Measured: growth

COc1ccc([C@@H]2c3[nH]c4ccccc4c3CC3C(=O)N(C4CCN(Cc5c(F)cccc5F)CC4)CC(=O)N32)c(OC)c1 (some centres not stated)
inactive: [1] 51.9% [5.26 µM] | [2] 67.5% [5.26 µM] | [3] 39.7% [5.26 µM] | [4] 63.5% [5.26 µM] | [5] 47.6% [5.26 µM] | [6] 40.4% [5.26 µM] | [7] 29.4% [5.26 µM] | [8] 58.1% [5.26 µM] | [9] 49% [5.26 µM] | [10] 79.4% [5.26 µM] | [11] 41.3% [5.26 µM] | [12] 73.4% [5.26 µM] | [13] 76.7% [5.26 µM] | [14] 69.4% [5.26 µM] | [15] 39.8% [5.26 µM] | [16] 64.1% [5.26 µM] | [17] 45.1% [5.26 µM] | [18] 47.1% [5.26 µM]

Nc1cc(-c2c[nH]c3ccccc23)nc2cc(-c3c[nH]c4ccccc34)nn12
inactive: [1] 74.5% | [2] 73% | [3] 44.2% | [4] 89.4% | [5] 51.6% | [6] 59.4% | [7] 42.3% | [8] 45.4% | [9] 34% | [10] 14% | [12] 64.3% | [13] 51% | [14] 65.1% | [19] 139% | [15] 57.2% | [16] 92.4% | [17] 81.1% | [20] 59% | [18] 68.7%

N#Cc1c(-c2ccc(Cl)cc2)nc(SCc2ccc([N+](=O)[O-])cc2)nc1N1CCNCC1
active: [2] 1.59% | [5] -67.4% | [8] -14% | [9] -27% | [10] -43.3% | [11] -24.5% | [12] -81.6% | [15] -1.76% | [16] -32.6% | [20] 8.72% | [18] -9.43%
inactive: [1] 51.9% | [3] 22.4% | [4] 77.4% | [6] 13.6% | [7] 44.7% | [14] 26.9% | [19] 111% | [17] 52.1%

Cc1ccccc1NC(=O)/C=C/c1ccc(OCCOc2ccc3c(C)cc(=O)oc3c2)cc1
inactive: [1] 107% | [2] 91.5% | [3] 99.6% | [4] 132% | [5] 89.4% | [6] 95.1% | [7] 81.3% | [8] 95.7% | [9] 93.2% | [10] 61.3% | [12] 64.9% | [13] 103% | [14] 75.5% | [19] 77.6% | [15] 103% | [17] 61.2% | [20] 84.6% | [18] 84.1%

CCCC(=O)NC(c1ccc2c(c1)OC(F)(F)O2)c1cc(C)c2cccnc2c1O (configuration not stated)
active: [3] 6.46% | [5] 6.71% | [7] 6.01% | [8] 9.16% | [19] 9.65%
inactive: [1] 23.1% | [2] 19.4% | [4] 54.8% | [6] 12.8% | [9] 15.3% | [10] 13% | [11] 29.1% | [12] 14.3% | [14] 33.7% | [15] 12.7% | [16] 24.8% | [17] 38.5% | [20] 18.8% | [18] 23.9%

Fc1ccc(-c2cc3nc(C(Cl)Cl)nc(-c4ccc(Cl)cc4)n3n2)cc1
inactive: [2] 53.3% | [3] 27.4% | [4] 17.3% | [8] 56.8% | [9] 19.3% | [11] 10.9% | [15] 44.5% | [20] 20.3% | [18] 37.4%
active: [1] 5.99% | [5] -63.6% | [6] -23.3% | [7] -38.8% | [10] 3.51% | [13] -4.91% | [14] -9.93% | [19] -16.6% | [16] -31.9% | [17] 8.56%

O=C1c2c(c3c4cc(Br)ccc4[nH]c3c3ccc4ccccc4c23)C(=O)N1CCO
active: [10] -6.75%
inactive: [1] 100% | [2] 89.5% | [3] 78% | [4] 160% | [5] 73.7% | [6] 69.6% | [7] 90.6% | [8] 64.6% | [9] 70.5% | [11] 80.3% | [13] 108% | [14] 104% | [19] 89.3% | [15] 73.9% | [17] 103% | [20] 90.5% | [18] 51.5%

COc1cccc(N2CCN(c3ncnc4c3[nH]c3ccc(F)cc34)C[C@@H]2C)c1
active: [1] -0.593% | [2] -28.2% | [3] -98.8% | [4] -31.6% | [5] -12.9% | [6] -28.6% | [7] -23.1% | [8] -16.1% | [9] -42% | [10] -22.8% | [12] -96.7% | [13] 0.0989% | [14] -56.5% | [19] -3.28% | [15] -30.2% | [16] -7.65% | [17] -18.7% | [20] 7.77% | [18] -52.6%

COc1cccc(NC2=CC(=O)C(C)=C(C)C2=O)c1
active: [14] -1.68% | [16] 0.294%
inactive: [1] 36.7% | [2] 80.5% | [3] 86% | [4] 135% | [5] 70.9% | [6] 93% | [7] 67.2% | [8] 15.8% | [9] 17.9% | [10] 23.2% | [11] 17.5% | [12] 16.9% | [13] 101% | [15] 40% | [17] 112% | [18] 47.7%

CC(C)(C)Nc1nc2c(OCCc3ccccc3)cccn2c1-c1ccccc1Cl
inactive: [4] 10.6% | [14] 13.5% | [18] 10.3%
active: [1] 6.5% | [2] 0.779% | [3] -14% | [5] 4.1% | [6] -6.8% | [7] -23% | [8] 1.24% | [9] -21.5% | [10] -14.6% | [12] 9.35% | [19] -22.7% | [15] 5.74% | [16] 8.2% | [17] -1.74% | [20] 5.82%

CSc1ccc2c(c1)N(C(=O)/C(C#N)=C/c1c[nH]c3ccccc13)c1ccccc1S2
inactive: [1] 34.8% | [2] 33.9% | [3] 50.4% | [4] 71.3% | [5] 39.9% | [6] 38.5% | [7] 10.8% | [8] 19% | [9] 30.5% | [10] 34.4% | [11] 21.3% | [12] 52.4% | [13] 63.1% | [14] 59.5% | [15] 40.2% | [16] 37.5% | [17] 37.8% | [18] 29.9%

CCN(CC)c1ccc(C=O)c(OCc2cn(CC(=O)Nc3ccc(Cl)cc3)nn2)c1
active: [3] -58.2%
inactive: [1] 82.8% | [2] 63.5% | [4] 83.8% | [5] 24.3% | [6] 57.5% | [7] 89.2% | [8] 72.7% | [9] 51.9% | [10] 47% | [13] 91% | [14] 70.4% | [19] 86.8% | [15] 74.7% | [16] 83.5% | [17] 87.8% | [20] 84.2% | [18] 59.8%

CCN1CCN(/C(=N\c2sc(-c3ccccc3)nc2-c2ccccc2)c2ccccc2)CC1
inactive: [1] 78.8% | [2] 76.2% | [3] 64.5% | [4] 94.1% | [5] 88.8% | [6] 65.3% | [7] 113% | [8] 68.1% | [9] 60.7% | [10] 52.8% | [12] 97.1% | [13] 91.8% | [14] 31.8% | [19] 99.5% | [15] 92.9% | [16] 87.2% | [17] 92.2% | [20] 82.1% | [18] 63.7%

NS(=O)(=O)c1ccc(Nc2nc(SCC(=O)c3ccc(Cl)cc3)nc3ccccc23)cc1
inactive: [1] 90.6% | [2] 88.1% | [3] 82.3% | [4] 153% | [5] 89% | [6] 74.5% | [7] 74.8% | [8] 92.4% | [9] 91.3% | [10] 79.6% | [11] 83.6% | [12] 95.6% | [14] 91.3% | [19] 110% | [15] 82.8% | [16] 102% | [17] 92.2% | [20] 105% | [18] 77.6%

Clc1ccc(-c2cn3cc(Cc4ccc(Cl)c(Cl)c4)sc3n2)cc1
inactive: [1] 69.8% | [2] 76.6% | [3] 68.1% | [4] 112% | [5] 47% | [6] 42.6% | [7] 82.3% | [9] 61% | [10] 94.5% | [11] 90.9% | [12] 75.5% | [13] 83.6% | [14] 56.1% | [19] 106% | [15] 62.5% | [16] 97.5% | [17] 94.1% | [20] 88.9% | [18] 50.4%

COc1cc(/C=C/C(=O)c2ccc(C(F)(F)F)cc2)ccc1Oc1nc(NCCO)nc(N2CCOCC2)n1
inactive: [1] 93.7% | [2] 86.9% | [3] 70.5% | [4] 111% | [5] 86.2% | [6] 82.7% | [12] 95.9% | [13] 101% | [14] 96% | [19] 101% | [15] 92.5% | [16] 109% | [17] 82% | [20] 96.7% | [18] 83.5%
active: [8] 4.08% | [9] 3.51% | [10] -8.21% | [11] -16.1%
